Pol eta inh-1 = inhibitors of human DNA polymerase eta; 1.2% of 390,000 active; Potency, µM (top dose mostly 114 µM), for inactives: top-dose activity change, negative = inhibition, usual class: inhibitors; recombinant Pol eta, fluorescent DNA replication assay; AID 588591; note: potency is the fitted concentration of half-maximal effect; % is set by controls: 0 for no effect and ±100 for the full control effect
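Fluorescent replication assay: 50 nM final substrate added after a 15 min room-temperature compound preincubation with 10 nM enzyme. Signal taken at 0 min and again at 10 min.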
FEN1 inh = blocks human flap endonuclease 1 | P39748 | Recombinant FEN1 flap cleavage, fluorescence, 15 min | Potency, µM (doses to about 114 µM), for the others: at the highest dose activity change, negative = inhibition, hits mostly inhibitors | 0.35% of 390,000 active; note: potency is the fitted concentration of half-maximal effect; % is set by controls: 0 for no effect and ±100 for the full control effect; nearly all actives have a fitted effect of over 65% in size
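Read-out was taken twice, immediately and after 15 min, following addition of 50 nM substrate to 10 nM FEN1 that had sat with test compound for 15 min at room temperature. Curves came from a four-parameter Hill model.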
POLB inh = DNA polymerase beta (human) inhibition; Potency, µM (top dose mostly 114 µM), without a hit: at the highest dose activity change, negative = inhibition, hits mostly inhibitors; Pol beta primer extension/strand displacement, fluorescence kinetic; 1.3% of 340,000 active; note: potency is the fitted concentration of half-maximal effect; % is set by controls: 0 for no effect and ±100 for the full control effect
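Pol beta (10 nM) and compounds were preincubated 15 min at room temperature, then 50 nM substrate (final) started primer extension/strand displacement. Reads were taken at 0 and 10 min; concentration-response data were fitted to a four-parameter Hill equation.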
TDP1 inh = TDP1 (human) enzyme inhibition. Potency, µM (highest dose often 130 µM), without a hit: at the highest dose activity change, negative = inhibition, actives largely listed as inhibitors. Q9NUW8. recombinant TDP1, AlphaScreen DNA substrate cleavage. 0.28% of 350,000 active. AID 485290; note: potency is the fitted concentration of half-maximal effect; % is set by controls: 0 for no effect and ±100 for the full control effect; nearly all actives have a fitted effect of over 40% in size
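Recombinant E. coli-expressed Tdp1 (1 nM) preincubated with compound 15 min at RT, then 5'-biotin/3'-phosphotyrosine-FITC DNA substrate (15 nM) added for 5 min. AlphaScreen beads (10 ug/ml) added, 10 min RT; tyrosine-FITC cleavage read as signal loss.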
Pol kappa inh-1 = DNA polymerase kappa (human) inhibition; Q9UBT6; purified Pol kappa, fluorescent DNA synthesis assay, 10 min; Potency, µM (top dose mostly 107 µM), without a hit: top-dose activity, negative = inhibition, actives largely listed as inhibitors; 0.53% of 400,000 active; note: potency is the fitted concentration of half-maximal effect; % is set by controls: 0 for no effect and ±100 for the full control effect
Target sequence (Q9UBT6 whole entry, looked up): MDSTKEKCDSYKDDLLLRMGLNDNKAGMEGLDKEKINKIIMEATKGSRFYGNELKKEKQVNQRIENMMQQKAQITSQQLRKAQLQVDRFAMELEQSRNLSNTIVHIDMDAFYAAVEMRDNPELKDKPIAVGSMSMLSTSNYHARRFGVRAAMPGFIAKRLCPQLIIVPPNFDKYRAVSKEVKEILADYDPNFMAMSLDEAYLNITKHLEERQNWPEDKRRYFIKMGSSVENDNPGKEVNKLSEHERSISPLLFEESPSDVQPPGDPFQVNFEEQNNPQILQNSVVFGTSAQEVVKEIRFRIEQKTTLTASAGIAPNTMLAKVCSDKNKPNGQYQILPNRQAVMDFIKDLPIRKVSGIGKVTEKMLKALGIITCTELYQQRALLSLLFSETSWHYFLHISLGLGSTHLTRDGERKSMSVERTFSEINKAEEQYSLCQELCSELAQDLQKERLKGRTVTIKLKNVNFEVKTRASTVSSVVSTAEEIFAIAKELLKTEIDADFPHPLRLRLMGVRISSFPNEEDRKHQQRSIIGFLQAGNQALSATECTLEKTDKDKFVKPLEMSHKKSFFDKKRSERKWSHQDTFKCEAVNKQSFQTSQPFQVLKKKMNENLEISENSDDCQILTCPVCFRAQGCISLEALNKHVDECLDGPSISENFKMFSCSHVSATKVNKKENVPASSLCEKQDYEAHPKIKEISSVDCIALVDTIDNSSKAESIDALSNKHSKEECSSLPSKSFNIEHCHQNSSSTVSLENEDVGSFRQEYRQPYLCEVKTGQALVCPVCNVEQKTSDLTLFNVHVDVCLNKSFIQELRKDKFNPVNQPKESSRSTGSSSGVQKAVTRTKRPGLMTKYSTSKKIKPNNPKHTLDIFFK
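First, compounds were pin-transferred onto 10 nM Pol kappa. After 15 min at room temperature, substrate was added to 50 nM final. Fluorescence was then measured kinetically at 0 and 10 min.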
POLI inh = DNA polymerase iota (human) inhibition; Potency, µM (highest dose often 115 µM), inactives show at the top dose activity, negative = inhibition, actives largely listed as inhibitors; 1% of 390,000 active; AID 588590; Pol iota fluorescent replication assay, 10 min; note: potency is the fitted concentration of half-maximal effect
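Pol iota at 10 nM preincubated 15 min with compounds at room temperature; reaction started with fluorescent substrate, 50 nM final. Fluorescence read kinetically at 0 and 10 min; buffer-only wells as negative control.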
GALK confirm = galactokinase (human) inhibition, confirmation; shares compounds with Pol eta inh-1; purified GALK, Kinase-Glo ATP depletion luminescence; Potency, µM (doses to about 115 µM), inactives show at the highest dose activity, negative = inhibition, usual class: inhibitors; 70% of 150 active
Redox cycling = counter-screen for GALK inhibitors: redox cycling H2O2 generation; Phenol red-HRP H2O2 redox cycling, absorbance 600 nm; 40% of 150 active; Potency, µM (series often up to 115 µM), for inactives: at the highest dose activity change, negative = H2O2 signal, hits mostly inhibitors; AID 2035; shares compounds with Pol eta inh-1
HEK293 tox = HEK-293 cytotoxicity, GALK inhibitor secondary; shares compounds with Pol eta inh-1; HEK-293 viability, ATP luminescence (CellTiter-Glo), 24/48 h; Potency, µM (top dose mostly 46.1 µM), for inactives: top-dose activity change, negative = cytotoxicity, usual class: inhibitors; 10% of 170 active; AID 2547; note: potency is the fitted concentration of half-maximal effect; % is set by controls: 0 for no effect and ±100 for the full control effect
Pol kappa inh-2 = confirmation of human DNA polymerase kappa inhibitors. shares compounds with Pol eta inh-1. purified Pol-kappa, fluorescent strand-displacement substrate. Potency, µM, usual class: inhibitors. 76% of 920 active; note: potency is the fitted concentration of half-maximal effect
Pol eta inh-2 = Pol eta (human) inhibition, cherry-pick confirmation; AID 720502; Pol eta primer extension, TAMRA/BHQ fluorescence, 10 min; 64% of 2,600 active; Potency, µM, actives largely listed as inhibitors; shares compounds with Pol eta inh-1; note: potency is the fitted concentration of half-maximal effect
* hit, by the source's call; ? = inconclusive; nt = no result shown; ! = not active in a repeat; [ ] = dose if it differs, or a comment. A selection: hits, their analogues and other compounds. The true share with any hit is near 2.4%. Calls come from the whole dose curve; as a rule, active = well fitted curve in the direction sought with a large enough effect; inconclusive = small, poorly fitted or top-dose-only effect, or another doubt; inactive = no such curve, though single readings can be large; an effect the other way counts as inactive or inconclusive.

SMILES	Pol eta inh-1	FEN1 inh	POLB inh	TDP1 inh	Pol kappa inh-1	POLI inh	Pol eta inh-2	others
O=C(O)C1CC=CCC1C(=O)Nc1ccc(F)c(F)c1 (stereo not given)	3%	-11%	59%	-2%	-12%	10%	nt
CCOC(=O)C1=C(C)NC(C)=C(C(=O)OCC)C1c1ccc(C)o1	6%	2%	14%	3%	-14%	15%	nt
O=C(O)c1cc(N/N=C2/CC(c3ccccc3)Oc3ccccc32)ccc1Cl (stereo not given)	20µM*	-18%	40µM*	-5%	?	?	60*
C/C(=C\C[Si](C)(C)C)CCC=O	nt	nt	nt	10%	nt	nt	nt
Cc1ccc(Cn2cc(C(=O)c3ccc4c(c3)OCO4)c(=O)c3cc(C)ccc32)cc1	-10%	-16%	-8%	7%	-9%	32%	nt
Cc1ccc2c(CC(=O)OCC(=O)N(CC(C)C)c3c(N)n(Cc4ccccc4)c(=O)[nH]c3=O)coc2c1	20µM*	-3%	nt	0%	?	25µM*	38*
O=c1cnc2cnc(Oc3cccc(Cl)c3)nc2n1C1CC1	nt	nt	nt	nt	-12%[60.1 µM]	nt	nt
Cc1c(CCOC(=O)c2ccc(N3CCOCC3)c([N+](=O)[O-])c2)sc[n+]1CC#N	50µM*	-19%	?	2%	-17%	?	?	Pol kappa inh-2=75*
CC(C)(C)OC(=O)N1CCC(c2c(C(=O)NCc3ccco3)cnn2-c2ccccc2)CC1	-7%	-10%	3%	7%	-21%	-3%	nt
S=c1[nH]nc(-c2cc(-c3ccccc3)n[nH]2)n1/N=C/c1cccc(Cl)c1	40µM*	?	7.1µM*	35µM*	?	25µM*	27*
Oc1ccc(NCc2ccc(OCc3ccccc3)cc2)cc1	79µM*!	?	2%	8%	?	10µM*	?
CCOc1ccccc1OCC(=O)NCc1ccco1	79µM*	8%	28µM*	-11%	?	20µM*	?
CCOc1ccc(C(=O)C(CN2CCOCC2)c2ccccc2)cc1 (stereo not given)	-12%	-3%	7%	0%	-3%	?	nt
CC(C)(C)C(=O)Nc1ccc2c(c1)C(=O)C(=O)c1ccccc1-2	nt	?	nt	-6%	4%	1.4µM*	nt	HEK293 tox=5.6µM*
CC(=O)c1cccc(S(=O)(=O)NCCCN2CCOCC2)c1	20µM*	1%	nt	nt	?	45µM*	76*
CCOc1ccc(C(=O)c2cn(CC(=O)Nc3cc(OC)cc(OC)c3)c3ccc(F)cc3c2=O)cc1	?	-10%	14µM*	-6%	-15%	?	nt	Pol kappa inh-2=?
O=C(C(c1ccccc1)N1CCOCC1)N1CCOCC1 (stereo not given)	-12%	38%	12%	-5%	-2%	-12%	nt
COc1cc(Cl)cc(C2NC(=O)NC(C)=C2C(C)=O)c1OCC(=O)O (stereo not given)	25µM*	-13%	16µM*	-2%	?	?	?
NC(=S)NN=Cc1nccc2ccccc12	-7%	-19%	nt	nt	-26%	108%	nt
O=C(O)c1ccc(COc2c(F)c(F)c(F)c(F)c2F)o1	22µM*	-4%	40µM*	nt	?	22µM*	76*
O=C(/C=C/c1ccc([N+](=O)[O-])cc1)c1ccco1	4%	23%	1%	nt	-1%	?	nt
CCC(=O)OC1(C)C(=O)C=C2C=C(CCCC(=O)OC)OC=C2C1=O (stereo not given)	25µM*	?	nt	6%	?	?	54*
CC(=O)Nc1sc2c(c1-c1nc3ccccc3s1)CCSC2	nt	nt	nt	nt	nt	nt	76*
O=C1CC(c2ccc(O)c(O)c2)Oc2cc(O)cc(O)c21 (stereo not given)	22µM*	?	?	-6%	16µM*	50µM*	76*
CC(=O)NCCn1c(SCC(=O)NCc2ccco2)nc2ccccc2c1=O	-7%	-5%	27%	2%	-10%	3%	nt
SMILES	Pol eta inh-1	FEN1 inh	POLB inh	TDP1 inh	Pol kappa inh-1	POLI inh	Pol eta inh-2	others
CCc1cccc(C)c1NC(=O)CSc1nnc(CC)n2c1cc1occc12	-20%	10%	-18%	5%	-10%	23%	nt
COc1ccc(-n2c(C)cc(/C=C/c3nc(O)c([N+](=O)[O-])c(=O)[nH]3)c2C)cc1	20µM*	?	-5%	?	50µM*	?	?
O=C(O)c1cccc(NS(=O)(=O)c2ccc(-c3ccc(S(=O)(=O)Nc4cccc(C(=O)O)c4)cc3)cc2)c1	?	?	?	-10%	50µM*	?	?	Pol kappa inh-2=21*
O=C(CSc1nc2ccccc2c(=O)n1-c1ccccc1)NC(=O)CN1CCCC1=O	45µM*	-2%	13µM*	22µM*	?	?	?
Cc1cc(Cl)ccc1OCC(=O)N(Cc1ccc(N(C)C)cc1)CC1CCCO1 (stereo not given)	-21%	-7%	8%	12%	-19%	7%	nt
Cc1cc(C)cc(OCC(=O)NNC(=O)c2cc3ccccc3o2)c1	-10%	1%	-4%	0%	0%	10%	nt
O=C(Cc1cccc(F)c1)NO	nt	8%	nt	nt	1%	32%	nt
O=C(O)c1cccc(-n2cccc2/C=C2/NC(=O)N(Cc3ccccc3F)C2=O)c1	20µM*	-2%	10µM*	2.8µM*	?	32µM*	?
